How the values were obtained:
Assay in all cases: log2 ratio of Biotin-Ahx-Ub-VS probe labelling (fragment/DMSO); higher = less target engagement (more negative = stronger competition), active = hit call of the paper (q ≤ 0.05, log2 ratio ≤ -1)
Details in all cases: compound concentration: 200 uM; treatment time: 3 h
OTUD6B = target: T1, OTUD6B (UniProt Q8N6M0)
T1 sequence (whole entry): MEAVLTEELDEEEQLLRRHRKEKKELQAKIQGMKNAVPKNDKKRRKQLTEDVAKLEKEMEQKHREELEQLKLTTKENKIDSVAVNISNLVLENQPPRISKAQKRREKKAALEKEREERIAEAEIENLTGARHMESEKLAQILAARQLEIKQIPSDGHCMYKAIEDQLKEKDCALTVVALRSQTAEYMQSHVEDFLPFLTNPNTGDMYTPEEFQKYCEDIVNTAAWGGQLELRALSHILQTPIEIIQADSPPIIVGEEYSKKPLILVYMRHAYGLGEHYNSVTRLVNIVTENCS
Summary of the method: (§1)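 Global-median-normalised Spectronaut label-free quantities were compared by unpaired t-test, and values are average log2 ratios of fragment over vehicle. Only proteins with ≥2 unique peptides were used. HEK293T lysate (495 µg per sample) was treated in triplicate with fragment at 200 µM or vehicle for 3 h and then with Biotin-Ahx-Ub-VS at 0.5 µM final for 1 h. Labelled DUBs were then NeutrAvidin-enriched, digested with LysC and trypsin, and run by diaPASEF LC-MS/MS.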

OTUD7B = target: T2, OTUD7B (UniProt Q6GQQ9)
T2 sequence (whole entry): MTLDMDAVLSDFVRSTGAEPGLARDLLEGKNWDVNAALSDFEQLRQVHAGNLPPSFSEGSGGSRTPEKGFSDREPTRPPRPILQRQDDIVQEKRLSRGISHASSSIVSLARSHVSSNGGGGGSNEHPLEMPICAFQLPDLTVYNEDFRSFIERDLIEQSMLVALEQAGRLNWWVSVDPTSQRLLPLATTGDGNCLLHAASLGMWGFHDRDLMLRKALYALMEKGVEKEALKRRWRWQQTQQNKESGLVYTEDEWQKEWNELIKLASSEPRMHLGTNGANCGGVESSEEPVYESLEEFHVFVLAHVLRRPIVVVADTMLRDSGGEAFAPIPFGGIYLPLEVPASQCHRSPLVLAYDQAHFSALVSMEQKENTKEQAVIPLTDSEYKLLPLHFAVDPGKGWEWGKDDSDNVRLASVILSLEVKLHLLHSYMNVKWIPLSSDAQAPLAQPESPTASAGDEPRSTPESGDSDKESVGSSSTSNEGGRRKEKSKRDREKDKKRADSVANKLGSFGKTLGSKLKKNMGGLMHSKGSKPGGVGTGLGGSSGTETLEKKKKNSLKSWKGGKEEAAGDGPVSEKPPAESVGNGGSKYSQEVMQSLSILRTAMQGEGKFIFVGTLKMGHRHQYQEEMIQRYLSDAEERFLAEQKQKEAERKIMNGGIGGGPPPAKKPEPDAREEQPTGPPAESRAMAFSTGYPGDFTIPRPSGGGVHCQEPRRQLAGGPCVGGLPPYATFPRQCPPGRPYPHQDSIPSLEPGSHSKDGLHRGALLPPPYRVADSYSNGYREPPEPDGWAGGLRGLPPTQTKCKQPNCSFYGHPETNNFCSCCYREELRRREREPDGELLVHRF
Summary of the method: as §1

PRPF8 = PRPF8 (UniProt Q6P2Q9)
Summary of the method: as §1

PSMD7 = target: T3, PSMD7 (UniProt P51665)
T3 sequence (whole entry): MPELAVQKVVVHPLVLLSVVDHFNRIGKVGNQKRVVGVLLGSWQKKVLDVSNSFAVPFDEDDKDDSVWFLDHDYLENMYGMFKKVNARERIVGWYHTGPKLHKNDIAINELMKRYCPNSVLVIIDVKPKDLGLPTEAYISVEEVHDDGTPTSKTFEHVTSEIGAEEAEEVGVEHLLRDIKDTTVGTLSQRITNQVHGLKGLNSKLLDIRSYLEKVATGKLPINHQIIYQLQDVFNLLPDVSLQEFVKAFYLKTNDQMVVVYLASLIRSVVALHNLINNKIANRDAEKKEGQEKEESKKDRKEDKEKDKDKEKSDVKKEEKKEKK
Summary of the method: as §1

UCHL1 = UCHL1 (UniProt P09936)
Sequence of UCHL1 (P09936 whole entry, looked up): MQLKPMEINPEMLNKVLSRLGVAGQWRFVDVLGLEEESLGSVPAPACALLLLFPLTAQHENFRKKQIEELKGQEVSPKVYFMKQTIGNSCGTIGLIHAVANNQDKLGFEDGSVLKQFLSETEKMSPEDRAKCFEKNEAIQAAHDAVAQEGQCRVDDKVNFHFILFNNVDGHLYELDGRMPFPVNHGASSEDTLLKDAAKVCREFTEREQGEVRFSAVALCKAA
Summary of the method: as §1

UCHL3 = target: T4, UCHL3 (UniProt P15374)
T4 sequence (whole entry): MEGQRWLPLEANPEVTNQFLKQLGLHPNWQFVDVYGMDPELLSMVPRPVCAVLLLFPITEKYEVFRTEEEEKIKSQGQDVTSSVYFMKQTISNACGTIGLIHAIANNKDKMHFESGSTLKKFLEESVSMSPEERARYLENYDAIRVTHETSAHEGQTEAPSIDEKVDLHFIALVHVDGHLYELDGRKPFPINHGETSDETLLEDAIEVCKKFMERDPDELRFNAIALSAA
Summary of the method: as §1

UCHL5 = target: T5, UCHL5 (UniProt Q9Y5K5)
T5 sequence (whole entry): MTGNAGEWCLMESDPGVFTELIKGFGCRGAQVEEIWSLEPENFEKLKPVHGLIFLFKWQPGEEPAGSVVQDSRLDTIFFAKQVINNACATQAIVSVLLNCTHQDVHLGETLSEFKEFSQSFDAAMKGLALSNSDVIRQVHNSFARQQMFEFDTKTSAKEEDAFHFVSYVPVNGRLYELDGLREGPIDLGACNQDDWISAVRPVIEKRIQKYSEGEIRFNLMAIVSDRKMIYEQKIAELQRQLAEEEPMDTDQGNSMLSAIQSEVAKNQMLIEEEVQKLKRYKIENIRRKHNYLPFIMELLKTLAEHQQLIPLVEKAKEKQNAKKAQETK
Summary of the method: as §1

USP10 = USP10 (UniProt Q14694)
Sequence of USP10 (Q14694 whole entry): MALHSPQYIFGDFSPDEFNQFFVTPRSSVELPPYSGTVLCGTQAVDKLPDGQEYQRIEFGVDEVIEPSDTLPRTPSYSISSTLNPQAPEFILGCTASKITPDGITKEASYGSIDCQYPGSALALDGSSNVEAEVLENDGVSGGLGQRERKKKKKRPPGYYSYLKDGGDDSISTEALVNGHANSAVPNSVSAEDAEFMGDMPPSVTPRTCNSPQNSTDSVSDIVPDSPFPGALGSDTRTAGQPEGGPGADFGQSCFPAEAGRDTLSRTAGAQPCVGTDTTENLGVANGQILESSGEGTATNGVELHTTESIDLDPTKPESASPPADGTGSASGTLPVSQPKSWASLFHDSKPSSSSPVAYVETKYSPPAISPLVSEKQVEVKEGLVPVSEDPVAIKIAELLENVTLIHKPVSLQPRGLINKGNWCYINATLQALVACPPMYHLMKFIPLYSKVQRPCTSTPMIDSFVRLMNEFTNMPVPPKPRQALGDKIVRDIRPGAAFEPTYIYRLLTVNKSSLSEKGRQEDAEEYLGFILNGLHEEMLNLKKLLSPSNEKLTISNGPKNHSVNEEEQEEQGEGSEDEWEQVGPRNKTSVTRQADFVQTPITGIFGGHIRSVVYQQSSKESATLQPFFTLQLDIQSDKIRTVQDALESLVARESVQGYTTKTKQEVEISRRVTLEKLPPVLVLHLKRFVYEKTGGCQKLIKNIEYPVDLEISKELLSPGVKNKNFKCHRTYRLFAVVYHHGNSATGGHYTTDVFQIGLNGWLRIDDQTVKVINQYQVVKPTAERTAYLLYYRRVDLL
Summary of the method: as §1

USP15 = target: T6, USP15 (UniProt Q9Y4E8)
T6 sequence (whole entry): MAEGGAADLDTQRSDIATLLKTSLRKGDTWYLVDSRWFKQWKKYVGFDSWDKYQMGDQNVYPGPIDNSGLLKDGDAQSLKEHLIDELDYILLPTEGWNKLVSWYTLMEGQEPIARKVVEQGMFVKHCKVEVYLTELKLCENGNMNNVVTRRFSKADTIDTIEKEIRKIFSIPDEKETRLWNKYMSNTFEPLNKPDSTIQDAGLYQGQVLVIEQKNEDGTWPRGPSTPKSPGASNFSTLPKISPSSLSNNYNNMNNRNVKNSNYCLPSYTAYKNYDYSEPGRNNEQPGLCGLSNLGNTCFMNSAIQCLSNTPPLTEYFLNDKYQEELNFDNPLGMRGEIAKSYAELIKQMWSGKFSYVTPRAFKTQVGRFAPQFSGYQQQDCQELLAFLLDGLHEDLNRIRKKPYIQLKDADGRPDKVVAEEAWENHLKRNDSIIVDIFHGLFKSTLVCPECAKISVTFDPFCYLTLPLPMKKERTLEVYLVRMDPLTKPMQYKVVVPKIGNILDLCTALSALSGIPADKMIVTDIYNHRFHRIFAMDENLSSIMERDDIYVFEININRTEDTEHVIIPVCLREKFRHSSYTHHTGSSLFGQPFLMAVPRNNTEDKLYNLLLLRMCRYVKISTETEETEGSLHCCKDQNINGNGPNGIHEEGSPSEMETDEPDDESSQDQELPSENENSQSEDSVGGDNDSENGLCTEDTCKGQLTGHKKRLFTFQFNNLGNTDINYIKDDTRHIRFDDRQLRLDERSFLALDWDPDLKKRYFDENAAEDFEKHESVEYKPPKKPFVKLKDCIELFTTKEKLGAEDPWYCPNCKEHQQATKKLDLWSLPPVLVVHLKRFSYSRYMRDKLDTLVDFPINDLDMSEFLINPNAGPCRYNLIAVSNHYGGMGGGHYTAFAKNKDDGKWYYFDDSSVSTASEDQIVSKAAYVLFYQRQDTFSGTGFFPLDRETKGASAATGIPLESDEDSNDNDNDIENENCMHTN
Summary of the method: as §1

Measured: log2 ratio of Biotin-Ahx-Ub-VS probe labelling

O=C(CCl)NCCC1COCCO1 (centres undefined)
active: UCHL1 -1.39
inactive: OTUD6B -0.0161 | OTUD7B -0.0714 | PRPF8 -0.0389 | PSMD7 -0.237 | UCHL3 0.227 | UCHL5 -0.221 | USP10 -0.143 | USP15 0.0547
